According to the supplement of paper PMC10037445:
In all, about 2,900 compounds were measured (“NF-kB SEAP reporter activity, fold change vs agonist alone”: median about 0.99, highest 2% from about 2.6 on). This is one part of a sample in which the highest values are shown more often than they occur.

Tests used:
RAW-Dual [1] = assay: NF-kB SEAP reporter activity, fold change vs agonist alone; higher = enhanced NF-kB activity
In short: (§1)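 RAW-Dual macrophages were seeded in DMEM at 50,000 cells/well in 384-well plates, given 50 nL of library stock by pin tool, and given a PRR agonist 1 h later. Plates were held at 37 °C, 5% CO2 for 20 hours, after which supernatant was read for IRF by QuantiLuc luminescence and for NF-κB by QuantiBlue absorbance at 620 nm. Reporter activity is expressed as fold change over wells that received agonist alone. A well was called cytotoxic when IncuCyte confluency fell below 70% of agonist controls in both mask sets.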

RAW-Dual [2] = assay: NF-kB SEAP reporter activity, fold change vs agonist alone; cytotoxicity flag (confluency mask): not cytotoxic; higher = enhanced NF-kB activity
In short: as §1

RAW-Dual [3] = assay: NF-kB SEAP reporter activity, fold change vs agonist alone; cytotoxicity flag (confluency mask): cytotoxic (confluency <70% of control); higher = enhanced NF-kB activity
In short: as §1

[4] = library stock concentration (final ~1000-fold dilution): 10 mM, cytotoxicity flag (confluency mask): not cytotoxic, agonist: Imiquimod (TLR7) […]
[5] = library stock concentration (final ~1000-fold dilution): 10 mM, cytotoxicity flag (confluency mask): not cytotoxic, agonist: MPLA (TLR4) […]
[6] = agonist: ODN 1826 (TLR9) 0.5 ug/mL
[7] = agonist: Pam2CSK4 (TLR2/6) 0.1 ug/mL
[8] = agonist: Pam3CSK4 (TLR2/1) 0.1 ug/mL

For `CCCC(NC(=O)/C(C#N)=C/c1cccc(Br)n1)c1ccccc1` (configuration not stated), the “NF-kB SEAP reporter activity” value (RAW-Dual [1]; [4]) was 0.971 and the “NF-kB SEAP reporter activity” value (RAW-Dual [1]; [5]) was 0.962.

With `CCCC(NC(=O)/C(C#N)=C/c1cccc(Br)n1)c1ccccc1` (configuration not stated) (library stock concentration (final ~1000-fold dilution): 10 mM) the “NF-kB SEAP reporter activity” value (RAW-Dual [2]; agonist: LPS (TLR4) 0.1 ug/mL) was 0.416, the “NF-kB SEAP reporter activity” value (RAW-Dual [2]; [6]) was 0.925 and the “NF-kB SEAP reporter activity” value (RAW-Dual [2]; [7]) was 0.387. For the same compound, the “NF-kB SEAP reporter activity” value (RAW-Dual [2]; [8]) was 0.838.

With `Cc1[nH]c2ccccc2c1C1=C(NCCc2ccc(F)cc2)C(=O)N(C)C1=O` (library stock concentration (final ~1000-fold dilution): 10 mM) the “NF-kB SEAP reporter activity” value (RAW-Dual [2]; agonist: LPS (TLR4) 0.1 ug/mL) was 1.23, the “NF-kB SEAP reporter activity” value (RAW-Dual [2]; [6]) was 0.588 and the “NF-kB SEAP reporter activity” value (RAW-Dual [2]; [7]) was 0.531. The “NF-kB SEAP reporter activity” value (RAW-Dual [2]; [8]) was 0.337.

For `Cc1[nH]c2ccccc2c1C1=C(NCCc2ccc(F)cc2)C(=O)N(C)C1=O`, the “NF-kB SEAP reporter activity” value (RAW-Dual [1]; [4]) was 1.01 and the “NF-kB SEAP reporter activity” value (RAW-Dual [1]; [5]) was 1.28.

`Cc1[nH]c2ccccc2c1CCNC(=O)c1cccs1` (library stock concentration (final ~1000-fold dilution): 10 mM) was tested, and the “NF-kB SEAP reporter activity” value (RAW-Dual [2]; agonist: LPS (TLR4) 0.1 ug/mL) was 1, the “NF-kB SEAP reporter activity” value (RAW-Dual [2]; [6]) was 1.06 and the “NF-kB SEAP reporter activity” value (RAW-Dual [2]; [7]) was 1.12. The “NF-kB SEAP reporter activity” value (RAW-Dual [2]; [8]) was 0.991.

For `Cc1[nH]c2ccccc2c1CCNCc1ccc(/C=C/C(=O)NO)cc1` (library stock concentration (final ~1000-fold dilution): 10 mM), the “NF-kB SEAP reporter activity” value (RAW-Dual [3]; agonist: LPS (TLR4) 0.1 ug/mL) was 4.6, the “NF-kB SEAP reporter activity” value (RAW-Dual [3]; [6]) was 0.219 and the “NF-kB SEAP reporter activity” value (RAW-Dual [3]; [7]) was 0.886. For the same compound, the “NF-kB SEAP reporter activity” value (RAW-Dual [3]; [8]) was 1.47.

With `Cc1[nH]c2ccccc2c1CCNCc1ccc(/C=C/C(=O)NO)cc1` the “NF-kB SEAP reporter activity” value (RAW-Dual [1]; library stock concentration (final ~1000-fold dilution): 10 mM, cytotoxicity flag (confluency mask): cytotoxic (confluency <70% of control), agonist: Imiquimod (TLR7) […]) was 2.51 and the “NF-kB SEAP reporter activity” value (RAW-Dual [1]; library stock concentration (final ~1000-fold dilution): 10 mM, cytotoxicity flag (confluency mask): cytotoxic (confluency <70% of control), agonist: MPLA (TLR4) […]) was 2.63.

`Cc1[nH]c2ccccc2c1CCNC(=O)c1cccs1` was tested, and the “NF-kB SEAP reporter activity” value (RAW-Dual [1]; [4]) was 1.06 and the “NF-kB SEAP reporter activity” value (RAW-Dual [1]; [5]) was 1.11.

`O=c1oc2cc(O)ccc2c2ccc(O)cc12` (library stock concentration (final ~1000-fold dilution): 10 mM) was tested, and the “NF-kB SEAP reporter activity” value (RAW-Dual [2]; agonist: LPS (TLR4) 0.1 ug/mL) was 1.08, the “NF-kB SEAP reporter activity” value (RAW-Dual [2]; [6]) was 0.575 and the “NF-kB SEAP reporter activity” value (RAW-Dual [2]; [7]) was 0.257. The “NF-kB SEAP reporter activity” value (RAW-Dual [2]; [8]) was 0.455.

`O=c1oc2cc(O)ccc2c2ccc(O)cc12` was tested, and the “NF-kB SEAP reporter activity” value (RAW-Dual [1]; [4]) was 1.26 and the “NF-kB SEAP reporter activity” value (RAW-Dual [1]; [5]) was 1.58.

`CNC(=O)c1ccc(-c2cnc3cnc(-c4ccccc4)cn23)cc1` (library stock concentration (final ~1000-fold dilution): 10 mM) was tested, and the “NF-kB SEAP reporter activity” value (RAW-Dual [2]; agonist: LPS (TLR4) 0.1 ug/mL) was 1.54, the “NF-kB SEAP reporter activity” value (RAW-Dual [2]; [6]) was 0.763 and the “NF-kB SEAP reporter activity” value (RAW-Dual [2]; [7]) was 1.22. The “NF-kB SEAP reporter activity” value (RAW-Dual [2]; [8]) was 2.3.

`CNC(=O)c1ccc(-c2cnc3cnc(-c4ccccc4)cn23)cc1` was tested, and the “NF-kB SEAP reporter activity” value (RAW-Dual [1]; [4]) was 1.1 and the “NF-kB SEAP reporter activity” value (RAW-Dual [1]; [5]) was 1.37.

With `CC12CCC3c4ccc(O)cc4CC(CCCCCCCCCS(=O)CCCC(F)(F)C(F)(F)F)C3C1CCC2O` (configuration not stated) (library stock concentration (final ~1000-fold dilution): 10 mM) the “NF-kB SEAP reporter activity” value (RAW-Dual [2]; agonist: LPS (TLR4) 0.1 ug/mL) was 0.714, the “NF-kB SEAP reporter activity” value (RAW-Dual [2]; [6]) was 0.721 and the “NF-kB SEAP reporter activity” value (RAW-Dual [2]; [7]) was 0.634. For the same compound, the “NF-kB SEAP reporter activity” value (RAW-Dual [2]; [8]) was 0.864.

In the case of `CC12CCC3c4ccc(O)cc4CC(CCCCCCCCCS(=O)CCCC(F)(F)C(F)(F)F)C3C1CCC2O` (configuration not stated), the “NF-kB SEAP reporter activity” value (RAW-Dual [1]; [4]) is reported as 0.89 and the “NF-kB SEAP reporter activity” value (RAW-Dual [1]; [5]) is reported as 0.904.

With `CC#CC(=O)N1CCCC1c1nc(-c2ccc(C(=O)Nc3ccccn3)cc2)c2c(N)nccn12` (configuration not stated) (library stock concentration (final ~1000-fold dilution): 10 mM) the “NF-kB SEAP reporter activity” value (RAW-Dual [2]; agonist: LPS (TLR4) 0.1 ug/mL) was 1.09, the “NF-kB SEAP reporter activity” value (RAW-Dual [2]; [6]) was 0.844 and the “NF-kB SEAP reporter activity” value (RAW-Dual [2]; [7]) was 0.581. For the same compound, the “NF-kB SEAP reporter activity” value (RAW-Dual [2]; [8]) was 0.793.

`CC#CC(=O)N1CCCC1c1nc(-c2ccc(C(=O)Nc3ccccn3)cc2)c2c(N)nccn12` (configuration not stated) was tested, and the “NF-kB SEAP reporter activity” value (RAW-Dual [1]; [4]) was 0.862 and the “NF-kB SEAP reporter activity” value (RAW-Dual [1]; [5]) was 0.81.

`COC1OC(COS(=O)(=O)O)C(OC2OC(C(=O)O)C(OC3OC(COS(=O)(=O)O)C(OC4OC(C(=O)O)C(OC5OC(COS(=O)(=O)O)C(O)C(O)C5NS(=O)(=O)O)C(O)C4O)C(OS(=O)(=O)O)C3NS(=O)(=O)O)C(O)C2OS(=O)(=O)O)C(O)C1NS(=O)(=O)O` (configuration not stated) was tested, and the “NF-kB SEAP reporter activity” value (RAW-Dual [1]; library stock concentration (final ~1000-fold dilution): 10 mM water, cytotoxicity flag (confluency mask): not cytotoxic, agonist: Imiquimod (TLR7) […]) was 1.04 and the “NF-kB SEAP reporter activity” value (RAW-Dual [1]; library stock concentration (final ~1000-fold dilution): 10 mM water, cytotoxicity flag (confluency mask): not cytotoxic, agonist: MPLA (TLR4) […]) was 1.06.

`COC1OC(COS(=O)(=O)O)C(OC2OC(C(=O)O)C(OC3OC(COS(=O)(=O)O)C(OC4OC(C(=O)O)C(OC5OC(COS(=O)(=O)O)C(O)C(O)C5NS(=O)(=O)O)C(O)C4O)C(OS(=O)(=O)O)C3NS(=O)(=O)O)C(O)C2OS(=O)(=O)O)C(O)C1NS(=O)(=O)O` (configuration not stated) (library stock concentration (final ~1000-fold dilution): 10 mM water) was tested, and the “NF-kB SEAP reporter activity” value (RAW-Dual [2]; agonist: LPS (TLR4) 0.1 ug/mL) was 1.06, the “NF-kB SEAP reporter activity” value (RAW-Dual [2]; [6]) was 1.3 and the “NF-kB SEAP reporter activity” value (RAW-Dual [2]; [7]) was 1.25. The “NF-kB SEAP reporter activity” value (RAW-Dual [2]; [8]) was 1.04.

With `CC(C)C(C(=O)Nc1ccc(C(=O)NO)cc1)c1ccccc1` (configuration not stated) the “NF-kB SEAP reporter activity” value (RAW-Dual [1]; [4]) was 0.965 and the “NF-kB SEAP reporter activity” value (RAW-Dual [1]; [5]) was 0.937.

For `CC(C(=O)O)c1cccc(C(=O)c2ccccc2)c1` (configuration not stated), the “NF-kB SEAP reporter activity” value (RAW-Dual [1]; [4]) was 0.866 and the “NF-kB SEAP reporter activity” value (RAW-Dual [1]; [5]) was 1.05.

For `CC(C)C(C(=O)Nc1ccc(C(=O)NO)cc1)c1ccccc1` (configuration not stated) (library stock concentration (final ~1000-fold dilution): 10 mM), the “NF-kB SEAP reporter activity” value (RAW-Dual [2]; agonist: LPS (TLR4) 0.1 ug/mL) was 4.76, the “NF-kB SEAP reporter activity” value (RAW-Dual [2]; [6]) was 0.93 and the “NF-kB SEAP reporter activity” value (RAW-Dual [2]; [7]) was 1.12. For the same compound, the “NF-kB SEAP reporter activity” value (RAW-Dual [2]; [8]) was 1.15.

In the case of `CC(C(=O)O)c1cccc(C(=O)c2ccccc2)c1` (configuration not stated) (library stock concentration (final ~1000-fold dilution): 10 mM), the “NF-kB SEAP reporter activity” value (RAW-Dual [2]; agonist: LPS (TLR4) 0.1 ug/mL) is reported as 1.02, the “NF-kB SEAP reporter activity” value (RAW-Dual [2]; [6]) is reported as 1.01 and the “NF-kB SEAP reporter activity” value (RAW-Dual [2]; [7]) is reported as 1.11. The “NF-kB SEAP reporter activity” value (RAW-Dual [2]; [8]) was 1.19.

In the case of `Cc1nc(-c2nc(-c3ccc(OC(F)(F)F)cc3)no2)nn1Cc1cccc(N2CCC(S(C)(=O)=O)CC2)c1`, the “NF-kB SEAP reporter activity” value (RAW-Dual [1]; [4]) is reported as 0.853 and the “NF-kB SEAP reporter activity” value (RAW-Dual [1]; [5]) is reported as 1.28.

`Cc1nc(-c2nc(-c3ccc(OC(F)(F)F)cc3)no2)nn1Cc1cccc(N2CCC(S(C)(=O)=O)CC2)c1` (library stock concentration (final ~1000-fold dilution): 10 mM) was tested, and the “NF-kB SEAP reporter activity” value (RAW-Dual [2]; agonist: LPS (TLR4) 0.1 ug/mL) was 2, the “NF-kB SEAP reporter activity” value (RAW-Dual [2]; [6]) was 0.837 and the “NF-kB SEAP reporter activity” value (RAW-Dual [2]; [7]) was 0.462. The “NF-kB SEAP reporter activity” value (RAW-Dual [2]; [8]) was 0.849.
